BoNT F protease: BoNT/F light chain protease inhibitors, primary screen, biochemical, flow cytometry, MLPCN library; Multiplex microsphere protease cleavage assay; inhibition, % at 10 µM; 360,000 tested, 0.22% active; in the data active = inhibition above about 35%, passing the limit was not always enough; inconclusive = no clear call, values can overlap the other calls
Anthrax LF inh2: Bacillus anthracis LF protease inhibitors, primary screen, biochemical, multiplex microsphere, MLPCN library; inhibition, % at 10 µM; multiplex microsphere protease cleavage assay; 360,000 tested, 0.12% active
MazEF act: activators of E. coli MazEF toxin-antitoxin RNase, primary screen, biochemical, fluorescence, uHTS; FAM/BHQ RNA-DNA oligo cleavage fluorescence, 5 h; Endoribonuclease toxin MazF (Escherichia coli (strain K12)), P0AE70; AID 504720, 2011; activation, % at 20 µM; 350,000 tested, 0.32% active; in the data active = activation above about 50%
Target sequence (P0AE70 whole entry, looked up): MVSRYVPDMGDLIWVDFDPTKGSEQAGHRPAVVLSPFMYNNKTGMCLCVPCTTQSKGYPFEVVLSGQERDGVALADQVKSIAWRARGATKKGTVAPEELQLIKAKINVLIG
VHR inh abs: VHR1 phosphatase inhibitors, primary screen, biochemical, absorbance, uHTS; Dual specificity protein phosphatase 3 (Homo sapiens), P51452; recombinant VHR phosphatase, pNPP absorbance; inhibition, % at 13.3 µM; 290,000 tested, 0.52% active; AID 1654, 2009; in the data active = inhibition above about 50%
Target sequence (P51452 whole entry, looked up): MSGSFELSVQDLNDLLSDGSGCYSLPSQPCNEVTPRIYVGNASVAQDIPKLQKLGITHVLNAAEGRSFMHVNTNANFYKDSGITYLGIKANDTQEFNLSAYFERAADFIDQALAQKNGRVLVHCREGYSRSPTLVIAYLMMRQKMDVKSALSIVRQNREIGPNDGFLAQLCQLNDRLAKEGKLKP
BoNT-A LC inh2: BoNT/A light chain protease inhibitors, primary screen, biochemical, flow cytometry, MLPCN library; multiplex microsphere protease substrate cleavage; inhibition, % at 10 µM; 360,000 tested, 0.17% active
Bead autofluor: counter-screen for toxin protease inhibitors: compound fluorescence. fluorescence intensity (no concentration beside the values). 360,000 tested, 3.1% active. compound autofluorescence counterscreen, microsphere flow cytometry; stronger effect = higher value; in the data active = fluorescence intensity above about 16000; inconclusive = no clear call, values can overlap the other calls
A number is an active result; – = inactive; ? = inconclusive; · = no result shown. The list is not random: actives were taken first. Their share in the collection is about 4%. Cut-off read from the data, not from the text of the source, unless noted: active = inhibition above about 30%; inconclusive = no clear call, values can overlap the other calls; inactive = below that.

SMILES	BoNT F protease	Anthrax LF inh2	MazEF act	VHR inh abs	BoNT-A LC inh2	Bead autofluor
O=C1OC(c2ccc3c(c2)OCO3)N(C(=O)c2ccc(Cl)c(Cl)c2)c2ccccc21 (stereo not given)	–	–	–	–	–	–
C[C@H](N)c1nnc(SCC(=O)N(C)C)o1	–	–	–	–	–	20911
COc1ccc(S(=O)(=O)N2CCC(NC(=O)Nc3ccc(C)cc3)CC2)cc1	–	–	–	–	?	20464
O=C1N(CCCCN2C(=O)C3(OCCO3)c3ccccc32)c2ccccc2C12OCCO2	–	–	–	–	–	–
CCN(CC)CCn1c(=N)n(CC(O)COc2ccccc2)c2ccccc21 (stereo not given)	–	–	–	–	–	–
O=C(NCCc1ccccc1)c1ccc(-n2cnnn2)cc1	–	–	–	–	?	16633
Cc1cc(SCC(=O)Nc2ccccc2)nc(C)n1	–	–	–	–	–	–
Cc1sc2nc(C3CC3)nc(SCC(=O)N3CCc4ccccc4C3)c2c1C	–	–	–	–	?	23515
COc1ccc(C(=O)Nc2nc3ccccc3[nH]2)cc1OC	–	–	–	–	–	21383
COc1ccccc1NC(=O)CSc1nnc(COc2ccc(Cl)cc2)n1Cc1ccco1	–	–	–	–	–	–
O=C1CCN(C(=O)Nc2cccc(Cl)c2)N1	–	–	–	–	–	22772
Cc1ccc2c(c1)S/C(=C/c1ccc[n+](CCO)c1)N2C	–	–	–	–	–	–
CC(=O)Nc1ccc(N/C=C/C(=O)c2ccc(Cl)cc2)cc1	·	·	56.9	–	·	·
N#C/C(=C\c1cn(Cc2cccc(F)c2)c2ccccc12)C(=O)NCc1ccco1	–	–	–	–	–	–
COc1ccc(CCNC(=O)C2CCCN(S(=O)(=O)c3ccc(F)cc3)C2)cc1OC (stereo not given)	–	–	–	–	–	?
Nc1nc(-c2ccccc2)cc(N2CCCCC2)n1	–	–	–	–	–	–
CC(C)(C)Nc1nc(C(N)=O)nc(N2CCOCC2)n1	–	–	–	–	–	24325
O=C(c1ccc(F)cc1)C1CCN(C(=O)Nc2ccc(F)cc2)CC1	–	–	–	–	–	–
CCOC(=O)C1CCCN(c2nc3ccccc3nc2C(C#N)C(=O)NCc2ccccc2)C1 (stereo not given)	–	–	–	–	–	–
CCOC(=O)N1CCN(C(=O)CSc2ccccc2)CC1	–	–	–	–	–	23877
CC(C)(C)NC(=O)c1ccnc(C(C)(C)C)c1	–	–	–	–	–	17617
COc1ccccc1C(=O)NCCNC(=O)c1ccc(C)nc1	–	–	–	–	–	–
CC1(C)CC(=O)C2=C(C1)OC(N)=C(C#N)[C@@H]2c1ccccc1[N+](=O)[O-]	·	·	78	–	·	·
O=C(O)c1cccc(CN2C(=O)c3ccccc3C2=O)c1	–	–	–	–	–	–
Cc1[nH]n(-c2ccccc2)c(=O)c1/C=N/N1C(=O)c2ccc3c4c(ccc(c24)C1=O)CC3	–	–	–	51.3	–	–
SMILES	BoNT F protease	Anthrax LF inh2	MazEF act	VHR inh abs	BoNT-A LC inh2	Bead autofluor
O=S(=O)(CC(O)(c1ccccc1)c1ccccc1)CC(O)(c1ccccc1)c1ccccc1	–	–	69	·	–	–
Cc1cccc(CN2CCN(c3ncccn3)CC2)c1	?	–	–	–	–	–
O=C(Nc1cccnc1)c1cc2c(ccc3ccccc32)o1	–	–	–	–	–	23266
CC(=O)NC(Cc1ccccc1)C(=O)NC1CCN(C(=O)c2cnccn2)CC1 (stereo not given)	–	–	–	–	?	16732
O=C(CN1C(=O)COc2ccccc21)N1CCCC1	–	–	–	55.5	–	–
Cc1cc(C(=O)CSc2nnc(-c3ccncc3)n2-c2ccccc2)c(C)n1C	–	–	–	–	–	–
CC1=C(C(=O)N(C(C)C)C(C)C)CC(CC(=O)NCc2cccs2)C(=O)N1Cc1ccc(F)cc1 (stereo not given)	–	–	·	·	–	–
COc1cc(CC(=O)Nc2sc3c(c2C(N)=O)CCCC3)cc(OC)c1OC	–	–	–	–	–	–
c1ccc(CSC2=NCCS2)cc1	–	–	–	–	–	–

High-throughput results (PubChem BioAssay)
